Assay results taken from PubChem BioAssay AID1259421 (Broad Institute, 2018).
Several values for one entry are separate records, joined by “and”; a condition that tells them apart may be missing. Equal values may be shown once. About 610 (9.5%) of roughly 6,400 compounds were called active. Cut-off read from the data, not from the text of the source: active = activity change below about -70%; inconclusive = no clear call, values can overlap the other calls; inactive = above that. What follows is part of a selection rich in actives, with near analogues and random picks from the rest. Some compounds were tested as several samples or in several runs, with calls that do not always agree.

Experiment: T. gondii ME49Luc in HeLa cells, luciferase assay, 72 h, no IFN-y (AID 1259421)
Settings: stronger effect = lower value, concentration not given here
For `C=C1C[C@]23C[C@@]1(O)CC[C@H]2[C@@]12C=C[C@H](O)[C@](C)(C(=O)O1)[C@H]2[C@@H]3C(=O)O`, the activity change, negative = inhibition was 1.78% (inactive).
With `Cc1ccccc1N=C(N)Nc1ccccc1C` the activity change, negative = inhibition was 5.45% (inactive) and 4.9% (inactive).
In the case of `CCCCCCCCNC(=O)C(Cc1ccc(OCc2ccncc2)cc1)NC(=O)C1CCC(CN)CC1` (stereo unspecified), the activity change, negative = inhibition is reported as 20.5% (inactive).
In the case of `O=C1c2ccccc2-n2c1nc1ccccc1c2=O`, the activity change, negative = inhibition is reported as -48.4% (inactive).
In the case of `CCC(CC)(NC(=O)C(C)C)C(=O)N[C@@H](CCCN=C(N)N)C(=O)NC1(C(=O)NC(c2ccc(F)cc2)c2ccc(F)cc2)CCCC1`, the activity change, negative = inhibition is reported as 12.8% (inactive).
For `O=C(O)C(=O)Nc1cccc(-c2nn[nH]n2)c1`, the activity change, negative = inhibition was 5.48% (inactive).
In the case of `N#Cc1ncccn1`, the activity change, negative = inhibition is reported as 3.94% (inactive).
In the case of `CC(=O)O[C@@H]1CC2C(C)(C)C(=O)CC[C@]2(C)C2CC[C@@]3(C)[C@H](c4ccoc4)OC(=O)C4OC43[C@@]21C` (stereo partly specified), the activity change, negative = inhibition is reported as 21.5% (inactive).
With `N#CC(c1ccnc(OCc2ccc(CN3CCOCC3)cc2)n1)c1nc2ccccc2s1` (stereo unspecified) the activity change, negative = inhibition was -29.2% (inactive).
With `Cc1ccc(S(=O)(=O)c2ccc([N+](=O)[O-])o2)cc1` the activity change, negative = inhibition was 10.8% (inactive).
With `COc1cc2ncnc(Nc3ccc(O)c(Br)c3)c2cc1OC` the activity change, negative = inhibition was -58.4% (inactive).
With `O=C(O)CCCc1c[nH]c2ccccc12` the activity change, negative = inhibition was 16.7% (inactive).
For `COc1ccc(C[C@H](NC(=O)[C@H](C)NC(=O)CN2CCOCC2)C(=O)N[C@@H](Cc2ccccc2)C(=O)[C@]2(C)CO2)cc1`, the activity change, negative = inhibition was -76% (active).
With `CC[C@]12CCCN3CCc4c(n(c5ccccc45)[C@](O)(C(=O)OC)C1)[C@@H]32` the activity change, negative = inhibition was 8.44% (inactive) and 5.97% (inactive).
For `O/N=C/c1ccc(-c2ccc(O)c(F)c2)c(Cl)c1O`, the activity change, negative = inhibition was -85.3% (active).
With `CCC1(c2cnc[nH]2)Cc2ccccc2C1` the activity change, negative = inhibition was 52.1% (inactive).
In the case of `Nc1nc2c(ncn2CCC(CO)CO)c(=O)[nH]1`, the activity change, negative = inhibition is reported as 11.1% (inactive).
With `C=CCNC(=O)c1cc([N+](=O)[O-])cc2c(=O)[nH]c(Nc3ccc(Cl)c(Cl)c3)nc12` the activity change, negative = inhibition was 3.13% (inactive) and -6.94% (inactive).
With `O=c1oc2cc(O)ccc2c2oc3cc(O)ccc3c12` the activity change, negative = inhibition was 13.4% (inactive).
With `CCn1c(=O)c(-c2ccn[nH]2)cc2c(C)nc(N)nc21` the activity change, negative = inhibition was -57.4% (inactive).
With `COc1ccccc1OC(=O)CNC(=O)Cc1ccc(C(=O)c2ccc(C)cc2)n1C` the activity change, negative = inhibition was 15.7% (inactive).
For `COc1cccc([C@H](O)C2CCN(CCc3ccc(F)cc3)CC2)c1OC`, the activity change, negative = inhibition was 11% (inactive).
With `COc1cc2nccc(Oc3ccc(NC(=O)NC4CC4)c(Cl)c3)c2cc1C(N)=O` the activity change, negative = inhibition was 6.94% (inactive) and -7.61% (inactive).
In the case of `Cc1oc(=O)oc1CN1CCN(c2cc3c(cc2F)c(=O)c(C(=O)O)c2n3C(C)S2)CC1` (stereo unspecified), the activity change, negative = inhibition is reported as 19.8% (inactive).
For `C[N+]1(C)C2CC[C@H]1CC(OC(=O)C(O)c1ccccc1)C2` (stereo partly specified), the activity change, negative = inhibition was 10.1% (inactive).
In the case of `CC(=O)OCC(=O)[C@@]12OC(C)(C)O[C@@H]1CC1C3C[C@H](F)C4=CC(=O)C=C[C@]4(C)[C@@]3(F)[C@@H](O)C[C@@]12C` (stereo partly specified), the activity change, negative = inhibition is reported as 8.91% (inactive) and 0.0222% (inactive).
In the case of `C[C@H]1[C@H](C)CC[C@]2(C(=O)O)CC[C@]3(C)C(=CCC4[C@@]5(C)C[C@@H](O)[C@H](O)[C@@](C)(CO)C5CC[C@]43C)[C@H]12` (stereo partly specified), the activity change, negative = inhibition is reported as 14.3% (inactive).
With `CSCC1CN(/N=C/c2ccc([N+](=O)[O-])o2)C(=O)O1` (stereo unspecified) the activity change, negative = inhibition was 3.31% (inactive).
For `O=c1[nH]c2cc(Cl)c(Cl)c([N+](=O)[O-])c2[nH]c1=O`, the activity change, negative = inhibition was 7.55% (inactive).
For `COC(=O)C1=C(C)NC(C)=C(C(=O)OCCCN2CCC(c3ccccc3)(c3ccccc3)CC2)[C@H]1c1cccc([N+](=O)[O-])c1`, the activity change, negative = inhibition was -68.2% (inactive) and -79.8% (active).
In the case of `COc1cc(OC)c(C(C)=O)c(O)c1C`, the activity change, negative = inhibition is reported as 2.79% (inactive).
In the case of `CCCCC(F)(F)C(=O)CC[C@H]1[C@H](O)CC(=O)[C@@H]1CCCCCCC(=O)O`, the activity change, negative = inhibition is reported as 34.9% (inactive) and 7.68% (inactive).
In the case of `CCCCCCCCCCCCC/C=C/[C@@H](O)[C@H](CO)NC(C)=O`, the activity change, negative = inhibition is reported as 16.6% (inactive).
With `C[C@]12CC[C@@H]3c4ccc(O)cc4CC[C@H]3[C@@H]1CCC2=O` the activity change, negative = inhibition was -66.6% (inactive) and -57.7% (inactive).
With `CC(C)[C@H]1C(=O)N[C@@H](CCCN=C(N)N)C(=O)NCC(=O)N[C@@H](CC(=O)O)C(=O)N[C@H](Cc2ccccc2)C(=O)N1C` the activity change, negative = inhibition was 33.3% (inactive).
For `N#C/C(=C\c1ccc(O)c(O)c1)C(=O)Nc1ccccc1`, the activity change, negative = inhibition was 10% (inactive) and 2.22% (inactive).
For `COc1c(N2CCNC(C)C2)c(F)cc2c(=O)c(C(=O)O)cn(C3CC3)c12` (stereo unspecified), the activity change, negative = inhibition was 7.25% (inactive) and -78% (active).
For `O=C(O)c1ccc(-n2nc(-c3ccccc3O)nc2-c2ccccc2O)cc1`, the activity change, negative = inhibition was -30% (inactive).
For `OCc1cc2ncnc(Nc3ccc(O)c(Br)c3)c2cc1CO`, the activity change, negative = inhibition was -79.3% (active).
In the case of `CN1C[C@H](C(=O)N[C@]2(C)O[C@@]3(O)[C@@H]4CCCN4C(=O)[C@H](Cc4ccccc4)N3C2=O)C[C@@H]2c3cccc4[nH]cc(c34)C[C@H]21`, the activity change, negative = inhibition is reported as 5.44% (inactive) and 2.08% (inactive).
In the case of `Cc1cc(O)cc(=O)o1`, the activity change, negative = inhibition is reported as 2.59% (inactive).
In the case of `NC(N)=NC(N)=NCCc1ccccc1`, the activity change, negative = inhibition is reported as -13.4% (inactive).
With `CCCC1OC2CC3C4CCC5=CC(=O)C=CC5(C)C4C(O)CC3(C)C2(C(=O)CO)O1` (stereo unspecified) the activity change, negative = inhibition was -4.58% (inactive).
For `OCCOCCN1CCN(C(c2ccccc2)c2ccc(Cl)cc2)CC1` (stereo unspecified), the activity change, negative = inhibition was -71.5% (active).
With `Cc1ccc(NC2=CC(=O)c3sc(C)nc3C2=O)cc1` the activity change, negative = inhibition was -74.1% (active).
For `CN1CCN(C(=O)C2C3CCC(O3)C2C(=O)O)CC1` (stereo unspecified), the activity change, negative = inhibition was 3.27% (inactive).
For `Cc1cc(C#N)cc(C)c1Oc1nc(Nc2ccc(C#N)cc2)nc(N)c1Br`, the activity change, negative = inhibition was -89.7% (active).
In the case of `c1cc(-c2cnn3cc(-c4ccc(OCCN5CCCCC5)cc4)cnc23)ccn1`, the activity change, negative = inhibition is reported as -69.4% (inactive).
For `C[C@]12C[C@H](O)[C@H]3[C@@H](CCC4=CC(=O)CC[C@@]43C)[C@@H]1CC[C@@H]2C(=O)CO`, the activity change, negative = inhibition was 1.69% (inactive).
In the case of `c1ccc(CN2CCC3(CCc4ccccc43)CC2)cc1`, the activity change, negative = inhibition is reported as 16.7% (inactive) and 4.6% (inactive).
With `C=C1CCC2C(CC2(C)C)C(=O)CCC1O` (stereo unspecified) the activity change, negative = inhibition was 4.7% (inactive).
With `CC(/C=C/C(=O)NO)=C\[C@@H](C)C(=O)c1ccc(N(C)C)cc1` the activity change, negative = inhibition was -69.6% (inactive).
With `CC1(C)O[C@@H]2CC3C4CCC5=CC(=O)C=C[C@]5(C)[C@@]4(F)[C@@H](O)C[C@]3(C)[C@]2(C(=O)CO)O1` (stereo partly specified) the activity change, negative = inhibition was -0.643% (inactive).
With `CC1(C)C(=O)C=C[C@@]2(C)C1CC(=O)[C@]1(C)C2CC[C@@]2(C)[C@H](c3ccoc3)OC(=O)[C@H]3O[C@]321` (stereo partly specified) the activity change, negative = inhibition was 30.3% (inactive).
With `c1ccc(-c2cc3ccccc3[nH]2)cc1` the activity change, negative = inhibition was 106% (inactive).
In the case of `CC(C)(C)C(=O)OCOP(=O)(COCCn1cnc2c(N)ncnc21)OCOC(=O)C(C)(C)C`, the activity change, negative = inhibition is reported as -84.5% (active) and -86.9% (active).
For `C=CC(=O)Nc1cccc(OC)c1`, the activity change, negative = inhibition was 7.29% (inactive).
With `O=C(CCCN1CCC(O)(c2ccc(Cl)cc2)CC1)c1ccc(F)cc1` the activity change, negative = inhibition was 7.06% (inactive) and 15.9% (inactive).
In the case of `Nc1ccccc1NC(=O)c1ccc(CNC(=O)OCc2cccnc2)cc1`, the activity change, negative = inhibition is reported as -0.731% (inactive) and 6.65% (inactive).
For `C=C1C2CC[C@@]3(C)[C@H](c4ccoc4)OC(=O)C[C@]13O[C@H]1CC(=O)C(C)(C)[C@H](C(O)C(=O)OC)[C@@]21C` (stereo partly specified), the activity change, negative = inhibition was -2.51% (inactive).
In the case of `C[C@@H](Oc1ccc2[nH]nc(/C=C/c3cnn(CCO)c3)c2c1)c1c(Cl)cncc1Cl`, the activity change, negative = inhibition is reported as -81.2% (active).
For `Cc1cc(C)c2c(c1)[C@@H](N(Cc1cc(C(F)(F)F)cc(C(F)(F)F)c1)c1nnn(C)n1)CCCN2CC1CCC(C(=O)O)CC1` (stereo partly specified), the activity change, negative = inhibition was -80.5% (active).
With `CCC1(c2ncc[nH]2)Cc2ccccc2O1` (stereo unspecified) the activity change, negative = inhibition was 15% (inactive) and -0.683% (inactive).
With `CO[C@H]1/C=C\C=C(/C)C(=O)NC2=CC(=O)C(NCCN(C)C)=C(C[C@@H](C)C[C@H](OC)[C@H](O)[C@@H](C)/C=C(\C)[C@@H]1OC(N)=O)C2=O` the activity change, negative = inhibition was -69.9% (inactive) and -80.4% (active).
In the case of `CC(C)(C)CC(C)(C)c1ccc(OCCOCC[N+](C)(C)Cc2ccccc2)cc1`, the activity change, negative = inhibition is reported as -84.1% (active) and 4.83% (inactive).
With `CCOC(=O)c1ccc(OCCC2CCN(c3ccc(C)nn3)CC2)cc1` the activity change, negative = inhibition was 9.97% (inactive).
For `COC1C(O)[C@@H](O)C(O)C(O)[C@H]1O` (stereo partly specified), the activity change, negative = inhibition was 4.8% (inactive).
In the case of `CC[C@H](C)n1cc(C)c2c(C(=O)NCc3c(C)cc(C)[nH]c3=O)cc(-c3ccc(N4CCNCC4)nc3)cc21`, the activity change, negative = inhibition is reported as 1.27% (inactive).
For `C[C@@H]1COC(Nc2ccc3ncnc(Nc4ccc(OCc5nccs5)c(Cl)c4)c3c2)=N1`, the activity change, negative = inhibition was -65.9% (inactive).
For `Cn1nnc(-c2ccc(-c3ccc(N4C[C@H](CO)OC4=O)cc3F)cn2)n1`, the activity change, negative = inhibition was 60.5% (inactive).
With `Oc1c(Cl)cc(Cl)cc1Sc1cc(Cl)cc(Cl)c1O` the activity change, negative = inhibition was -82.5% (active) and -6.64% (inactive).
